Bioassay records from PubChem BioAssay.
D2 antagonist – antagonists of human D2 dopamine receptor | hit rate 2% among 340,000 | P14416 | inhibition, % at 10 µM | HEK293 TREx D2 cells, calcium flux, dopamine EC80; in the data active means inhibition above about 30%; inactive means below that, where a call was filed; further: 0% is about no effect
Target sequence (P14416 whole entry, looked up): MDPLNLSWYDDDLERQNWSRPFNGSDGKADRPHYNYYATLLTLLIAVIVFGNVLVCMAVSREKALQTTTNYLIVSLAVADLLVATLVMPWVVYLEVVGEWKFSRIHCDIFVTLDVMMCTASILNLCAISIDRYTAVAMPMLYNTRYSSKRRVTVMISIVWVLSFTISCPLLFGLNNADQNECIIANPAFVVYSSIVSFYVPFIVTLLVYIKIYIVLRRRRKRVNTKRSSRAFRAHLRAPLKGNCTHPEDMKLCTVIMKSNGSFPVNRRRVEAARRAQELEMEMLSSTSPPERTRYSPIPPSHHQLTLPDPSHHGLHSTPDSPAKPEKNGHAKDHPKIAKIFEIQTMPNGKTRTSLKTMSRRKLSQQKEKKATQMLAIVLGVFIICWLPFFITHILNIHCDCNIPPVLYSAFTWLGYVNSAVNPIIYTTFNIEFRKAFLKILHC
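Tetracycline-induced HEK293 T-REx cells expressing D2 force-coupled to calcium signalling were dye-loaded, exposed to compound for 180 s, then challenged with an EC80 of dopamine; calcium flux was followed kinetically for a further 180 s.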
D2 ag-1 – agonists of human D2 dopamine receptor | HEK293 T-REx D2 cells, calcium flux agonist mode | activation, % at 2 µM | hit rate 0.53% among 340,000 | AID 485358;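 active means activation over 3 SD above normal in the single-dose calcium agonist read, cut at about 30% in these data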; further: 0% is about no effect
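Tetracycline-induced HEK293 T-REx cells with force-coupled D2 receptor, plated overnight at 30 C, loaded with no-wash calcium dye. After a 10 s baseline, compound was pin-added and calcium flux read kinetically for 180 s; calcium rises flagged agonists.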
D2 PAM-1 – positive allosteric modulators of human D2 dopamine receptor; P14416; DiscoveRx D2 beta-arrestin cells, luminescence, 90 min; 100% = 57 uM dopamine signal; potentiation, % (no concentration beside the values); hit rate 0.23% among 360,000; AID 624464; in the data active means potentiation above about 50%; inconclusive means mostly about 30% to 49%
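PathHunter D2 cells, attached overnight at 37 deg C, received compound in DMSO plus dopamine at EC20 (50 nM final) for 90 min at 37 deg C. Beta-arrestin recruitment was read as luminescence after 1 h with detection reagent at ambient temperature.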
D2 PAM-2 – positive allosteric modulators of human D2 dopamine receptor. P14416. potentiation, % at 10 µM. hit rate 0.34% among 340,000. AID 485347. HEK293 T-REx D2, calcium flux, EC20 dopamine potentiation;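 active means potentiation over 3 SD above the plate norm, cut at about 30% in these data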; further: 0% is about no effect
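Potentiation of an EC20 dopamine calcium response is measured in a force-coupled, tetracycline-inducible Hek293 Trex D2 line. Compound-only kinetic reads over 180 s flag agonists before dopamine addition.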
D2 ag-2 – agonists of human D2 dopamine receptor (beta-arrestin); DiscoveRx PathHunter D2 beta-arrestin, luminescence, 90 min; 100% = 57 uM dopamine signal; activation, % (no concentration beside the values); hit rate 0.084% among 360,000; AID 624465; in the data active means activation above about 40%; inconclusive means between about 15% and that limit
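Agonist mode: compounds alone added to overnight-plated D2 PathHunter cells for 90 min at 37 C, with 57 uM final dopamine (EC100) defining full response. Beta-arrestin recruitment detected by chemiluminescent reagent, read after 1 h at ambient temperature.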
The depositor's hits bear a star; ? = inconclusive; . = not tested or not shown. Hits are enriched below; roughly 2.4% of the tested compounds scored in any of these assays.

SMILES	D2 antagonist	D2 ag-1	D2 PAM-1	D2 PAM-2	D2 ag-2
CC(C)(C)c1ccc(-c2cn(-c3ccc(Br)cc3)c3[n+]2CCCS3)cc1	42*	1	-10	-13	-1
CCc1ccc(C(=O)N/N=C/c2ccc(Cl)cc2Cl)nc1	73*	1	.	-18	.
COc1ccc(CCNS(=O)(=O)c2ccc3c(c2)OCCO3)cc1OC	2	0	-4	105*	-1
O=C(Nc1ccc2c(c1)C(=O)NC2=O)c1ccc(S(=O)(=O)N2CCCC2)cc1	31*	0	0	-15	0
N#C/C(=C\c1ccc(N2CCOCC2)o1)C(=O)Nc1ccc(O)cc1	-1	17	-13	12	-8
O=C(c1cccc(COc2cccc3ccccc23)c1)N1CCCC1	-21	1	7	48*	1
CCCCN(CCCNC(=O)CN1N=C(c2ccc(C)cc2)CCC1=O)c1ccccc1	.	1	.	-2	.
C=C(C)c1cccc(C(C)(C)NC(=O)N2CCN(c3ccccn3)CC2)c1	31*	5	-3	-4	1
CSc1nnc(C)c(=O)n1COC(=O)c1ccccc1	-4	0	5	6	-1
Cc1ccccc1C(=O)NC1CCN(C(=O)NC2CCCCC2)CC1	-7	-1	-2	0	9
O=C(NCc1cccnc1)c1cc(C2CCCN(C(=O)c3cccc(O)c3)C2)on1 (stereo not given)	.	.	8	.	11
Cc1ccc(NC(=O)Cn2c(=O)oc3cc(S(=O)(=O)NCc4ccccc4)ccc32)cc1	.	.	.	6	.
N=c1c(C(=O)NCC2CCCO2)cc2c(=O)n3ccccc3nc2n1Cc1ccc(Cl)cc1 (stereo not given)	55*	0	-17	-15	-3
Nc1nc(N)nc(-c2cccc(Cl)c2)n1	32*	0	-9	-3	-2
O=C(NC1CC(=O)N(c2cccc(F)c2)C1)C1CCCC1 (stereo not given)	.	1	.	-3	.
Cc1ccc(OCCCCNC(C)(C)C)c([N+](=O)[O-])c1	-8	0	-32	-15	-2
COc1cccc(C2/C(=C(\O)c3ccc4c(c3)OCO4)C(=O)C(=O)N2CCN(C)C)c1OC (stereo not given)	41*	-2	-10	4	-3
O=C(Nc1cccc(F)c1)Nc1cnccn1	-13	1	-9	11	1
COc1cc(C2=Nc3ccc(Br)cc3C(c3ccccc3)N2CC(=O)NN)cc(OC)c1OC (stereo not given)	86*	1	-22	-15	-5
Cc1ccc(S(=O)(=O)CCSc2nc(C)cc(C)c2C#N)cc1	9	0	-11	33*	0
O=C(COC(=O)c1cccs1)Nc1cccc(S(=O)(=O)N2CCOCC2)c1	36*	1	-7	-3	-2
CC1CCN(CCCOc2ccc(Br)cc2Cl)CC1	47*	2	-3	-34	0
CCCCn1c(SCC(=O)Nc2cc(C)on2)nnc1-c1cccs1	6	1	-14	6	-4
CN1C(=O)/C(=C/c2ccccc2OCc2ccccc2)NC1=S	24	0	-19	-2	-4
O=C(NCc1ccco1)C1CCCN1C(=O)Nc1cccc(Cl)c1 (stereo not given)	56*	-2	4	-10	-3
CC(C)C1Oc2ccccc2N(CC(=O)N2CCOCC2)C1=O (stereo not given)	38*	0	3	-1	-2
ON=C1C2CC=C(c3ccccc3)C1CCC2 (stereo not given)	.	.	-5	.	0
COc1ccc(NC(=O)c2sc3nc4c(cc3c2N)CCCCCC4)cc1Cl	.	0	.	-4	.
Cn1c(NCC(O)c2ccccc2)nc2c1c(=O)n(Cc1ccc(Cl)c(Cl)c1)c(=O)n2C (stereo not given)	.	.	54*	.	2
